Source: PubChem BioAssay (EPA / NIEHS)
Records with an inconclusive call do not appear. Active and inactive are the calls of the source. Rule for the calls, unless noted: active = hit-call score of the fitted dose curve at least 0.9, where 1 is the maximum; inactive = score below 0.9.

Tests used:
[1] = CCTE_Shafer_MEA_dev_firing_rate_mean: CCTE's Neural Network Formation Assay for Mean Firing Rate, Shafer Lab (AID 2284031);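 note: curve fitted for loss of firing so AC50 reflects decreased mean firing rate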
Procedure, shortened: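 Primary rat cortical neurons on 48-well MEA plates, exposed from plating day 0 with dosing renewed on DIV 5 and 9. Mean well firing rate over active electrodes, recorded days 5, 7, 9, 12, summarised as trapezoidal AUC.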

[2] = CCTE_Shafer_MEA_dev_per_burst_spike_percent: CCTE's Neural Network Formation Assay for Percent of Spikes in a Burst, Shafer Lab (AID 2284032);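 note: fitted as a decrease in burst spike percentage below DMSO baseline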
Procedure, shortened: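 Rat primary cortical neurons on 16-electrode MEA wells, dosed from plating day 0 for 12 days with renewal on DIV 5 and 9; spikes-in-bursts percentage averaged over bursting electrodes, collapsed as AUC across days 5, 7, 9, 12; loss direction versus DMSO.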

[3] = CCTE_Shafer_MEA_dev_active_electrodes_number: CCTE's Neural Network Formation Assay for Number of Active Electrodes, Shafer Lab (AID 2284040; active = hit-call score of the fitted dose curve at least 0.9, where 1 is the maximum;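 note: potency for loss of active electrodes versus DMSO so lower counts are hits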)
Procedure, shortened: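 Primary rat cortical neurons on 16-electrode MEA wells, exposed from day 0 through day 12 with compound renewed at DIV 5 and 9 feeds. Active electrodes (mean firing ≥5 spikes/min) counted at DIV 5, 7, 9, 12; trapezoidal AUC across days, loss-of-signal versus DMSO.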

[4] = CCTE_Shafer_MEA_dev_burst_rate: CCTE's Neural Network Formation Assay for Burst Rate, Shafer Lab (AID 2284042);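 note: potency for loss of burst rate below DMSO control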
Procedure, shortened: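 Primary rat cortical neurons on PEI-coated 48-well MEA plates (laminin added with cells at plating) (16 electrodes/well), exposed from plating to day 12, dosing renewed at DIV 5 and 9. Burst rate averaged over active electrodes, recorded DIV 5, 7, 9, 12, summarized as AUC; loss versus DMSO.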

[5] = CCTE_Shafer_MEA_dev_bursting_electrodes_number: CCTE's Neural Network Formation Assay for Number of Bursting Electrodes, Shafer Lab (AID 2284043; active = hit-call score of the fitted dose curve at least 0.9, where 1 is the maximum;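 note: potency is for loss of bursting electrodes relative to DMSO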)
Procedure, shortened: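 Primary rat cortical neurons plated on 16-electrode MEA wells, exposed from day 0 with compound renewed at DIV 5 and 9. Electrodes bursting ≥1 burst per 2 min counted on days 5, 7, 9 and 12; trapezoidal AUC across days, fitted for loss versus DMSO.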

[6] = CCTE_Shafer_MEA_dev_per_burst_interspike_interval: CCTE's Neural Network Formation Assay for Burst Interspike Interval, Shafer Lab (AID 2284044);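 note: mean spike spacing inside bursts as AUC over recordings on days 5 7 9 12; potency for a decrease of within-burst interspike interval below DMSO level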
Procedure, shortened: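 Rat cortical primary cultures, 16 electrodes/well; compound from plating, renewed with full media change DIV 5 and 9. Spikes via adaptive detector; per-burst ISI well-mean over active bursting electrodes; AUC of DIV 5/7/9/12 recordings; loss-direction fit vs DMSO.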

[7] = CCTE_Shafer_MEA_dev_burst_duration_mean: CCTE's Neural Network Formation Assay for Mean Burst Duration, Shafer Lab (AID 2284045)
Procedure, shortened: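 Primary rat cortical neurons on 48-well 16-electrode MEA plates, exposed from day 0 with renewal at DIV 5 and 9; spontaneous activity recorded on days 5, 7, 9, 12. Well-mean burst duration across bursting electrodes, collapsed as trapezoidal AUC; DMSO baseline.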

[8] = CCTE_Shafer_MEA_dev_interburst_interval_mean: CCTE's Neural Network Formation Assay for Mean Interburst Interval, Shafer Lab (AID 2284046);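 note: well-mean interburst interval of bursting electrodes as AUC over four recording days; curve fitted for decrease in interburst interval relative to DMSO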
Procedure, shortened: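 Recordings on days 5, 7, 9 and 12 give well-mean interburst interval across actively bursting electrodes, summarized as area under the curve. Cultures: rat cortical neurons, continuous exposure from day 0, compound renewed at feeds; decrease analyzed versus DMSO.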

[9] = CCTE_Shafer_MEA_dev_inter_network_spike_interval_mean: CCTE's Neural Network Formation Assay for Mean Inter-network Spike Interval, Shafer Lab (AID 2284047)
Procedure, shortened: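 Primary rat cortical neurons on 16-electrode MEA wells, exposed from plating day 0 through DIV 12, compound renewed at DIV 5 and 9 media changes. Mean interval between network-spike peaks recorded DIV 5, 7, 9, 12; collapsed as trapezoidal AUC, fitted downward versus DMSO.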

[10] = CCTE_Shafer_MEA_dev_network_spike_number: CCTE's Neural Network Formation Assay for Number of Network Spikes, Shafer Lab (AID 2284048);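 note: fit as a loss of signal meaning fewer network spikes than DMSO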
Procedure, shortened: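 Primary rat cortical neurons on PEI/laminin 48-well MEA plates, dosed from plating day 0 for 12 days, renewed at DIV 5 and 9. Network spike counts recorded DIV 5, 7, 9, 12, collapsed as trapezoidal AUC; DMSO baseline.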

[11] = CCTE_Shafer_MEA_dev_network_spike_peak: CCTE's Neural Network Formation Assay for Mean Number of Electrodes in Network Spike, Shafer Lab (AID 2284049);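 note: fitted for loss of signal meaning fewer electrodes in network spikes than DMSO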
Procedure, shortened: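 Network-spike peak electrode count from recordings on days 5, 7, 9 and 12 was combined as trapezoidal area under the curve. Rat cortical cultures were treated continuously from plating, with compound renewed at each feed (DIV 5, 9); fits versus DMSO.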

[12] = CCTE_Shafer_MEA_dev_spike_duration_mean: CCTE's Neural Network Formation Assay for Mean Spike Duration, Shafer Lab (AID 2284051);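 note: mean network spike duration pooled as area under curve over DIV 5 to 12 recordings; potency for a decrease in mean network spike duration versus DMSO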
Procedure, shortened: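 Primary rat cortical neurons on 16-electrode MEA wells (PEI-coated, laminin in plating drop), exposed from plating through DIV 12 with compound renewed at DIV 5 and 9. Mean network-spike duration recorded DIV 5, 7, 9, 12; trapezoidal AUC across days, DMSO baseline.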

[13] = CCTE_Shafer_MEA_dev_network_spike_duration_std: CCTE's Neural Network Formation Assay for Standard Deviation of Network Spike Duration, Shafer Lab (AID 2284052);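 note: area under curve of spike duration SD across recording days 5 to 12; hits are decreases in network spike duration SD versus DMSO vehicle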
Procedure, shortened: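 Primary rat cortical neurons on PEI-coated 16-electrode MEA wells, exposed from plating day 0 through day 12 with compound renewed at DIV 5 and 9. Network spike duration SD recorded on days 5, 7, 9, 12, collapsed as trapezoidal AUC; loss-of-signal fit versus DMSO.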

[14] = CCTE_Shafer_MEA_dev_per_network_spike_spike_number_mean: CCTE's Neural Network Formation Assay for Mean Number of Spikes in a Network Spike, Shafer Lab (AID 2284053);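 note: fitted as decrease in spikes per network spike relative to DMSO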
Procedure, shortened: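 Primary rat cortical neurons on 48-well, 16-electrode MEA plates were exposed from plating to DIV 12, with dosing renewed on DIV 5 and 9. Spikes per network spike (0.05 s peak window) were recorded on DIV 5, 7, 9 and 12 and collapsed as trapezoidal AUC versus DMSO.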

[15] = CCTE_Shafer_MEA_dev_per_network_spike_spike_percent: CCTE's Neural Network Formation Assay for Percent of Spikes in a Network Spike, Shafer Lab (AID 2284054)
Procedure, shortened: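 Rat primary cortical neurons were grown on 48-well MEA plates (16 electrodes/well), exposed from plating day 0 through day 12, with treatment renewed on DIV 5 and 9. Percent of spikes within 0.05 s network-spike peaks was measured, summarised as AUC across days 5, 7, 9, 12.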

[16] = CCTE_Shafer_MEA_dev_LDH: CCTE's Lactate Dehydrogenase Assay for Cytotoxicity in the Neural Network Formation Assay, Shafer Lab (AID 2284068; active = hit-call score of the fitted dose curve at least 0.9, where 1 is the maximum;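 note: exposure for twelve days from plating with re-dosing on DIV 5 and 9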)
Procedure, shortened: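 Primary rat cortical neurons were plated on PEI/laminin MEA plates and exposed from day 0 for twelve days, with compound renewed at DIV 5 and 9. Cytotoxicity was determined by spectrophotometric LDH assay relative to DMSO.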

[17] = CCTE_Shafer_MEA_dev_AB: CCTE's Alamar Blue Assay for Cytotoxicity in the Neural Network Formation Assay, Shafer Lab (AID 2284083; active = hit-call score of the fitted dose curve at least 0.9, where 1 is the maximum;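 note: twelve days of exposure from plating with re-dosing on DIV 5 and 9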)
Procedure, shortened: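 Primary rat cortical neurons on PEI-coated 48-well MEA plates, 1.5 x 10^5 cells/well in laminin drop; compound exposure from day 0 of plating for twelve days, renewed at medium changes on DIV 5 and 9. Viability read as resazurin reduction by fluorescence, relative to DMSO.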

[18] = CCTE_Shafer_MEA_dev_mutual_information_norm: CCTE's Neural Network Formation Assay for Mutual Information Normalization, Shafer Lab (AID 2284091);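 note: mutual information between electrodes summarised as area under curve across four recording days; potency is for a decrease in mutual information relative to DMSO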
Procedure, shortened: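 Primary rat cortical neurons on PEI-coated 48-well MEA plates, 1.5 x 10^5 cells/well, exposed from day 0 through day 12 with re-dosing at DIV 5 and 9. Mutual information between electrodes recorded days 5, 7, 9, 12; trapezoidal AUC, loss-of-signal fit versus DMSO.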

[19] = CCTE_Shafer_MEA_dev_correlation_coefficient_mean: CCTE's Neural Network Formation Assay for Mean Correlation Coefficient, Shafer Lab (AID 2284093);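 note: well mean pairwise spike train correlation integrated as AUC over recording days 5 to 12; potency fitted for loss of correlation relative to DMSO vehicle wells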
Procedure, shortened: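 Spontaneous activity recorded on days 5, 7, 9 and 12 post-plating; pairwise spike correlations are averaged across active electrodes and collapsed to an area-under-curve. Rat cortical cultures are dosed from plating through 12 days, with compound renewed at media changes.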

[20] = UKN2_HCS_IMR90_neural_migration: University of Konstanz (UKN) Leist Lab Neural Crest Cell Migration Assay in human induced IMR90 Pluripotent Stem Cells (UKN2) (AID 2284204); details: actives raise or lower the signal
Procedure, shortened: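 iPSC-derived IMR90 neural crest cells seeded around stoppers on PLO/laminin/fibronectin; migration started in N2-S medium with EGF/FGF, compounds added after 24 h for 24 h. Migration into cell-free area imaged after calcein-AM/Hoechst staining; bidirectional fit versus DMSO.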

[21] = IUF_NPC1b_proliferation_BrdU_72hr: Leibniz Research Institute for Environmental Medicine (IUF) 72-hour Neural Progenitor Cell Bromodeoxyuridine (BrdU) Proliferation Assay (NPC1b) (AID 2284207)
Procedure, shortened: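 BrdU luminescence ELISA quantified DNA synthesis over the last 16 h of a 72 h exposure, fitted against DMSO. Primary hNPC spheres from gestational week 16-19 cortex grown with EGF/FGF at 37C, pH 7.2-7.6.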

[22] = IUF_NPC1a_proliferation_area_72hr: Leibniz Research Institute for Environmental Medicine (IUF) 72-hour Neural Progenitor Cell Proliferation Area Assay (NPC1a) (AID 2284208)
Procedure, shortened: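 Read-out: increase in sphere area over 72 h by automated phase-contrast imaging, fitted in positive direction versus DMSO baseline. One hNPC sphere (0.25-0.35 mm) per well in EGF/FGF medium; growth-factor withdrawal served as positive control.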

[23] = IUF_NPC1_viability_72hr: Viability Assessment at 72 hours in the Leibniz Research Institute for Environmental Medicine (IUF) Neural Progenitor Cell Proliferation Assay (NPC1) (AID 2284209)
Procedure, shortened: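 Single spheres (0.25-0.35 mm) of human fetal cortex-derived neural progenitor cells were grown in proliferation medium with EGF and FGF at 37C and 5% CO2. They were exposed for 72 h without renewal, and viability was read by alamar blue resorufin fluorescence.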

[24] = CCTE_Mundy_HCI_Cortical_Synap_Neur_Matur_NeuriteSpotCountPerNeuriteLength: CCTE's Synaptogenesis and Neurite Maturation Assay in rat cortical cells for Neurite Spot Count per Neurite Length, Mundy Lab (AID 2284210)
Procedure, shortened: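 Rat primary cortical cultures, AraC added at DIV 5 to suppress glia; chemical exposure from DIV 7 to DIV 12. Fixed cells stained for MAP2 and synaptophysin plus Hoechst; synaptophysin puncta per neurite length quantified by high-content imaging, relative to DMSO.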

[25] = CCTE_Mundy_HCI_Cortical_NOG_NeuriteCount: CCTE's Neurite Outgrowth Assay in rat cortical cells for Neurite Count, Mundy Lab (AID 2284212);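 note: cells fixed about two days after chemical exposure began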
Procedure, shortened: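 Neurite number per cell from high-content imaging of betaIII-tubulin immunostaining, with Hoechst nuclear counterstain.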

Measured: AC50

BrC1CC(Br)CC(Br)CC(Br)CC(Br)CC(Br)C1 (stereo not given)
active: [1] 8.92 µM | [2] 4.4 µM | [3] 6.75 µM | [4] 4.73 µM | [5] 5.42 µM | [6] 8.48 µM | [8] 4.31 µM | [10] 8.72 µM | [11] 7.04 µM | [12] 3.57 µM | [13] 5.04 µM | [14] 4.17 µM | [15] 6.85 µM | [16] 10.6 µM | [17] 12.6 µM | [18] 2.73 µM | [19] 2.92 µM | [20] 5.5 µM | [21] 8.81 µM | [24] 3.49 µM | [25] 8.41 µM
inactive: [7] | [9] | [22] | [23]
